# Assay outcomes as filed in PubChem.
# The list is not random: actives were taken first. Their share in the collection is about 5.7%.
# GLP-1R agonist: agonists of human GLP-1 receptor | 380,000 compounds, 0.007% hits | AID 624172 | P43220 | HEK293 GLP-1R CRE-luciferase, luminescence, 4-6 h; cells express a hypersensitive GLP-1R form | Potency, µM (highest dose often 45.6 µM), without a hit: at the top dose activation, most hits filed as activators; also: potency is read from the fitted curve at half-maximal effect; % of control where 0% means no effect
# HEK293 tox: cytotoxicity counter-screen for GLP-1 receptor inverse agonists | 410,000 compounds, 0.13% hits | HEK293 cAMP-luciferase reporter cells, luminescence, 24 h | Potency, µM (titrated, usually from 38.3 µM), for inactives: at the top dose activity change, negative = inhibition, most hits filed as inhibitors | AID 624418;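 also: loss of luciferase light is scored as toxicity; potency is read from the fitted curve at half-maximal effect; % is scaled to controls: 0 for no effect and ±100 for the full control effect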
#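 Cells in DMEM/10% Nu serum/1% pen-strep, 1536-well format. Pre-incubated 12 h, dosed with 23 nL compound, incubated a further 24 h. Luciferase detection, 12 min at room temp, luminescence.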
# GLP-1R inv ag: inverse agonists of human GLP-1 receptor. P43220. HEK293 GLP-1R CRE-luciferase, luminescence, 24 h; GLP-1R form is constitutively active. AID 624417. 410,000 compounds, 1.6% hits. Potency, µM (top dose mostly 38.3 µM), inactives show at the top dose activity change, negative = inhibition, actives largely listed as inhibitors; also: potency is read from the fitted curve at half-maximal effect; % is scaled to controls: 0 for no effect and ±100 for the full control effect; nearly all actives have a fitted effect of over 55% in size
#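 Constitutively active GLP-1R drives a cAMP-responsive luciferase in stably transfected HEK293 cells; test compounds are added after overnight (12 h) attachment and left 24 hr, and signal loss in luminescence marks inhibition.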
# ClpP mod: qHTS Assay for Activators of ClpP; purified B. subtilis ClpP, FRET peptide cleavage, 20 min; Potency, µM (series often up to 57.5 µM), inactives show at the top dose activity change, negative = active; 340,000 compounds, 1.9% hits; active = well fitted falling curve with a large enough effect; inconclusive = small, poorly fitted or top-dose-only effect; inactive = no such curve, though single readings can be large or run the other way; also: potency is read from the fitted curve at half-maximal effect; the source files actives as falling curves though it sought activators and does not explain the sign; nearly all actives have a fitted effect of over 65% in size
# Target sequence (P80244 whole entry, looked up): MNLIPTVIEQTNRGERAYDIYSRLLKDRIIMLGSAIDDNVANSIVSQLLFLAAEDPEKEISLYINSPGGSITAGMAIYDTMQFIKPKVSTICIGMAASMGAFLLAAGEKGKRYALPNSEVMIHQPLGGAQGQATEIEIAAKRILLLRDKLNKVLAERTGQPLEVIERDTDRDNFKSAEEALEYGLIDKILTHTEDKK
#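 Buffer: 100 mM Tris/HCl pH8, 100 mM KCl, 0.05% low protease BSA, 2.5% glycerol, 0.01% Tween-20. ClpP 10 microg/mL final; 20 min RT; delta FRET normalized to ADEP and DMSO controls.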
# D3 antag: blocks the human D3 dopamine receptor | D3R cells, DiscoveRx beta-arrestin luminescence, antagonist mode; active compounds read low | max response, negative = inhibition, % | 360,000 compounds, 2.5% hits | AID 652054; in the data active = max response below about -50%; inconclusive = no clear call, values can overlap the other calls; also: % is scaled to controls: 0 for no effect and ±100 for the full control effect
# Target sequence (P35462 whole entry, looked up): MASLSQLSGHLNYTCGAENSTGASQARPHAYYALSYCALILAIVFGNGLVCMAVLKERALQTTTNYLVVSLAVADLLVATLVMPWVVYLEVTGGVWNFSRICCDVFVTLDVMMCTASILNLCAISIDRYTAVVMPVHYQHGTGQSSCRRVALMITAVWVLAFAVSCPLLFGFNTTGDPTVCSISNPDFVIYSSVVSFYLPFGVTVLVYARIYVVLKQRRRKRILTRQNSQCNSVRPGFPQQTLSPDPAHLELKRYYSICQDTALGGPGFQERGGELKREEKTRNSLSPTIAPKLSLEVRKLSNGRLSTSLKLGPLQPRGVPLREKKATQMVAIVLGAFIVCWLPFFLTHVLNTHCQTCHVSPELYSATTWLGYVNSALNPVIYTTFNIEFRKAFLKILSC
#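 Cells expressing the human receptor were seeded at 1500 cells/well, incubated overnight at 37 degrees C in 5% CO2, then exposed to library compounds with dopamine controls for 90 minutes at 37 degrees C before luminescent detection.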
# D3 ag: D3 dopamine receptor (human) agonism | D3R DiscoveRx beta-arrestin cells, luminescence, 90 min | AID 652048 | max activation, % | 410,000 compounds, 0.58% hits; in the data active = max activation above about 30%; also: 0% is about no effect
#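 Agonist mode: compounds and dopamine controls were applied to plated cells for 90 min at 37 degrees C after an overnight attachment at 1500 cells/well. Luminescent read-out followed 30 - 60 minutes at room temperature with DiscoveRx detection reagent.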
# Starred values were filed as active, the others as inactive; u = inconclusive; x = not tested or not shown; [ ] = dose if it differs, or a comment. Unless noted, calls follow the shape of the dose curve; as a rule, active = well fitted curve in the direction sought with a large enough effect; inconclusive = small, poorly fitted or top-dose-only effect, or another doubt; inactive = no such curve, though single readings can be large; an effect the other way counts as inactive or inconclusive.
SMILES,GLP-1R agonist,HEK293 tox,GLP-1R inv ag,ClpP mod,D3 antag,D3 ag
CC1CCC(NC(=O)c2ccc3c(c2)N(Cc2cccc(Cl)c2)C(=O)c2ccccc2S3=O)CC1 (stereo not given),x,-11%,u,-1%,x,-9
O=c1[nH]c(Cc2ccccc2Cl)nc2ccccc12,11%,9%,5%,x,-4,-8
COc1ccccc1N1CCN(CC(O)COc2ccc(C)c(C)c2)CC1 (stereo not given),4%,-10%,u,x,-101*,-21
c1coc(CSSCc2ccco2)c1,-1%,-26%,-5%,1%,0,-8
O=C(COCc1cc(-c2ccc(F)cc2)on1)Nc1cc(Cl)cc(Cl)c1,x,-6%,19%,2%,x,-6
CCCc1nc2c(=O)n(C)c(=O)nc-2n(C)n1,-5%,u,u,x,-61*,-11
O=C(CCc1ccccc1)NNC(=O)c1cc(Cl)ccc1O,0%,-12%,-29%,x,6,21
Oc1ccccc1C1NN=C(c2ccccc2)S1 (stereo not given),-1%,u,u,7.1µM*,6,-4
COc1ccc2c(C)cc(SCC(=O)Nc3c(C)n(C)n(-c4ccccc4)c3=O)nc2c1,2%,-12%,-3%,25µM*,0,5
COc1cccc(COC(=O)CSCC(=O)Nc2ccc(C)cc2)c1OC,10%,6%,0%,-6%,-14,4
COc1ccc(NC(=O)Cn2c(C)cc3ccccc3c2=O)c(OC)c1,x,-12%,1%,u,x,3
CCCN(CC1CC1)c1cc2c(c3c1ccn3C)C1CCC2C1 (stereo not given),-4%,3%,-33%,-23%,u,-14
CSc1cccc(NC(=O)c2cc(S(=O)(=O)N3CCCCC3)c[nH]2)c1,12%,2%,-12%,4%,-2,-9
Cc1ccc(OCCCNCCO)c(Br)c1,-7%,u,4µM*,-2%,-60*,-2
Oc1ccc(/C=N/Nc2ccccc2)cc1,4%,-1%,u,x,2,-1
Cc1ccc(NC(=O)Cn2c(=O)n(-c3ccc(CC(=O)NCC4CCCO4)cc3)c(=O)c3ccccc32)cc1 (stereo not given),1%,-7%,10%,-18%,x,3
COc1ccccc1OCCCOc1c(C)cc(C)cc1Br,-1%,-10%,u,-1%,6,4
O=C(O)c1c2c(nc3ccccc13)CCCCC2,-7%,5%,12%,-1%,-14,-4
CCc1ccc(-n2nc(C)c3c(C)cc(=O)n(CC(=O)Nc4ccc(OC)c(OC)c4)c32)cc1,x,-2%,-21%,0%,x,-8
COC(=O)C1=C(C)N(Cc2ccc(C)cc2)C(=O)/C1=C\c1cc(OC)c(OC)c(OC)c1,2%,-20%,4.5µM*,x,-12,2
COc1ccc(NC(=O)C2(C)CCN2CCc2ccccc2)cc1OC (stereo not given),19%,-3%,-3%,0%,2,72*
Cc1nn(-c2ccc(C(=O)N3CCN(S(=O)(=O)c4ccccc4C(F)(F)F)CC3)cc2)c(C)c1Cl,12%,-9%,u,0%,2,112*
O=C(Nc1nc2ccccc2n1CCN1CCOCC1)c1ccc(COc2ccccc2Br)o1,13%,3.5µM*,u,x,8,4
COc1ccc(-c2cc(C(F)(F)F)nc(N3CCN(C)CC3)n2)cc1OC,14%,-9%,u,0%,-7,1
FC(F)(F)c1ccccc1NC(=S)NC1CCN(Cc2ccccc2)CC1,7%,-7%,-22%,0%,-58*,-20
SMILES,GLP-1R agonist,HEK293 tox,GLP-1R inv ag,ClpP mod,D3 antag,D3 ag
CN(C)CCCOc1ccc(Cl)cc1Br,-9%,-22%,0%,0%,u,-29
CCOC(=O)N1CCN(c2nc3ccccc3nc2C(C#N)C(=O)NCCc2ccccc2)CC1 (stereo not given),-1%,14%,-21%,14µM*,14,5
Cc1ccc2oc(=O)cc(CN3CCN(C/C=C/c4ccccc4)CC3)c2c1,5%,-1%,-26%,x,-60*,-12
COCCN(C(=O)COC(=O)c1oc2ccc(OC)cc2c1C)c1c(N)n(Cc2ccccc2)c(=O)[nH]c1=O,8%,0%,2%,13µM*,11,0
Cc1ccc(S(=O)(=O)N(C)c2nc3ccccc3[nH]c2=S)cc1,2%,3%,36%,-8%,2,-16
CCOC1CCCc2oc(-c3ccc(N(C)C)cc3)c(C(=O)OC)c21 (stereo not given),17%,4%,u,5%,6,-2
COc1ccc(Nc2nc(Nc3ccc(OC)cc3OC)nc(N3CCOCC3)n2)c(OC)c1,x,15%,-1%,u,x,40*
CC(C)Nc1ccc(Nc2ccnc3cc4ccccc4cc23)cc1,-6%,4.5µM*,3.2µM*,x,-79*,-26
CC(O)C(NS(=O)(=O)c1ccc(Cl)cc1)C(=O)OCC(=O)c1c[nH]c2ccccc12 (stereo not given),8%,-14%,5.6µM*,x,-3,-4
CCCCN(CC)S(=O)(=O)c1ccc(C(=O)Nc2nnc(CSC)o2)cc1,-18%,-6%,u,-1%,-83*,-8
Cc1ccc(C)n1CCN1CCN(C(=O)c2ccc(Cl)cc2)CC1,13%,-7%,40%,x,-78*,-13
CN(C)CCOCCOc1ccc(Cl)cc1Br,-5%,3%,u,0%,-76*,-19
CN(C)c1cccc(C(=O)Nc2nc3ccc(S(=O)(=O)N4CCCC4)cc3s2)c1,x,u,u,-11%,x,5
Cc1ccc(C(C)C)c(OCCNCc2ccccc2)c1,-8%,0%,u,1%,-8,3
COc1cc(CN2CCCCC2)ccc1OCc1ccccc1,10%,-3%,u,x,22,-16
CCN(CC)C1CCN(C(=O)c2cc(COc3ccccc3SC)on2)C1 (stereo not given),-1%,4%,7.1µM*,-1%,-8,10
Cc1ccc(-c2onc(C)c2C)cc1S(=O)(=O)Nc1cccc(Cl)c1C,x,u,10µM*,1%,x,1
CCCNC(=O)C1(C)CCN(Cc2cc(C(F)(F)F)ccc2Cl)C1 (stereo not given),7%,9%,-26%,0%,-57*,-14
COc1cccc(NC(=O)C2(C)CCN2CCc2ccccc2)c1 (stereo not given),5%,0%,11µM*,1%,-5,-7
